Only a selection was taken, and hits are over-represented in it overall.
NOMO-1 viab = NOMO-1 AML cell viability reduction, primary screen, STK33 inhibitor project, CellTiter-Glo luminescence. inhibition, % (concentration not given with the values). NOMO-1 AML viability, 72 h. 7.5% of 37,000 active; in the data active = inhibition above about 80%; inconclusive = no clear call, values can overlap the other calls
ROS inducer = ROS inducers in U2OS cancer cells, primary screen, cell-based, H2DCF-DA fluorescence | ROS induction (% of piperlongumine), % at 10 µM | 2% of 46,000 active | U2OS ROS induction; in the data active = ROS induction above about 79%, passing the limit was not always enough; inconclusive = no clear call, values can overlap the other calls;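 also: 0% = DMSO vehicle median and 100% = reference compound median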
PD-1 reversal = activators reversing PD-1 mediated T-cell inhibition, primary screen, luminescence, primary human CD4 T cells, PD-L1 beads. CellTiter-Glo 96 h. activation, % (test concentration not listed). 29,000 tested, under 10 active. AID 2316, 2010; call rule not given here;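 also: 0% = median vehicle wells and 100% = positive control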
YB-1 expr inh = inhibitors of YB-1 gene expression, primary screen, cell-based, fluorescence; 0.37% of 30,000 active; U2OS, qRT-PCR YB-1 vs CDIP delta delta Cp, 16 h; hits give high values; zero = DMSO, each unit about twofold; delta delta Cp (YB-1 minus CDIP) (test concentration not listed);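 active = delta delta Cp rounded down to an integer at or above 3, about 3 SD of DMSO wells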;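 also: higher means less YB-1 transcript or more CDIP transcript relative to DMSO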
MITF inhib = inhibitors of MITF, primary screen, MITF inhibitor project, cell-based, luminescence. TRPM1 promoter luciferase, 24 h. inhibition, % (concentration not given with the values). 0.28% of 37,000 active; in the data active = inhibition above about 85%; inconclusive = no clear call, values can overlap the other calls; inactive = below about 68%;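 also: human melanocyte line stably carrying TRPM1 promoter luciferase reporter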
Numbers without * were called inactive; u = inconclusive; x = no result shown.

SMILES	NOMO-1 viab	ROS inducer	PD-1 reversal	YB-1 expr inh	MITF inhib
C=C(C)[C@@H]1CC[C@]2(C(=O)O)CC[C@]3(C)[C@H](CCC4[C@]5(C)C(CC[C@]43C)[C@@](C)(CO)[C@@H](O)[C@@H]5C(=O)O)C12 (some centres not stated)	9	-2	-1	0.28	-14
COCCOC(=O)N1C(=O)[C@@]2(c3cc(C#CCCO)ccc31)[C@H](c1ccccc1OCCO)N1[C@H](c3ccccc3)[C@H](c3ccccc3)OC(=O)[C@H]1[C@@H]2C(=O)N1CCc2cc(OC)c(OC)cc2C1	x	95*	x	-0.078	x
Cc1cc(C)c(OCC(=O)Nc2cc(-c3nc4ncccc4o3)ccc2C)c(Cl)c1	x	-3	x	x	x
Cc1cc(C(=O)Nc2cccc3c2O[C@@H](CN(C)Cc2ccccc2)[C@@H](C)CN([C@H](C)CO)C3=O)n(C)n1	9	-1	0	0.038	-8
CO[C@@H]1C=C[C@@]23c4cc5c(cc4CN(CC2O)[C@H]3C1)OCO5 (some centres not stated)	113*	7	-1	0.39	49
C[C@@H]1CN([C@H](C)CO)C(=O)c2cc(NC(=O)Nc3ccc4c(c3)OCO4)ccc2O[C@@H]1CN(C)Cc1ccc2c(c1)OCO2	28	u	1	-0.3	2
CC(=O)c1ccc(NC(=O)CNS(=O)(=O)c2ccc(C(C)(C)C)cc2)cc1	49	-3	-2	x	-5
C[C@@H]1CN([C@H](C)CO)C(=O)c2cc(NC(=O)Nc3ccccc3)ccc2O[C@@H]1CN(C)Cc1ccc(C(=O)Nc2ccccc2N)cc1	109*	7	-3	0.18	11
C[C@H](CO)N1C[C@H](C)[C@H](CN(C)Cc2ccc(Cl)c(Cl)c2)Oc2ccc(NS(=O)(=O)c3cn(C)cn3)cc2CC1=O	4	17	0	13*	0
C[C@@H]1CN([C@H](C)CO)C(=O)Cc2cc(NC(=O)CCCN(C)C)ccc2O[C@@H]1CN(C)CC1CCCCC1	1	93*	0	-0.32	-10
C[C@@H]1O[C@@H](OC[C@H]2O[C@@H](OCCc3ccc(O)c(O)c3)[C@H](O)[C@@H](O)[C@@H]2OC(=O)/C=C/c2ccc(O)c(O)c2)[C@H](O)[C@H](O)[C@H]1O	21	-15	1	-0.27	1
O=C(Nc1cccc(F)c1)c1cccc(-c2cc3ccccc3oc2=O)c1	x	-4	x	x	x
C[C@H](CO)N1C[C@H](C)[C@H](CN(C)Cc2ccc(C(=O)Nc3ccccc3N)cc2)Oc2c(NS(=O)(=O)c3ccc(F)cc3)cccc2C1=O	133*	38	-1	-0.54	21
C[C@@H]1CN([C@H](C)CO)C(=O)c2cccc(N(C)C)c2O[C@H]1CN(C)Cc1ccc(-c2ccccc2)cc1	86*	-1	-8	0.2	-6
Cc1ccc2c(c1)C(O)(CC(=O)c1ccccc1[N+](=O)[O-])C(=O)N2 (configuration not stated)	15	x	x	x	14
C[C@H](CO)N1C[C@H](C)[C@H](CN(C)S(=O)(=O)c2cccs2)Oc2ncc(C#CC(C)(C)O)cc2C1=O	x	0	x	9.9*	x
Cc1ccc(S(=O)(=O)Nc2ccc3c(c2)C(=O)N([C@H](C)CO)C[C@@H](C)[C@H](CN(C)Cc2ccc(-c4ccccc4)cc2)O3)cc1	111*	33	-2	0.86	16
C[C@@H]1CN([C@@H](C)CO)C(=O)Cc2cc(NS(=O)(=O)c3ccc(Cl)cc3)ccc2O[C@@H]1CN(C)CC1CC1	8	-7	x	-0.22	4
C[C@@H]1CN([C@H](C)CO)C(=O)c2cc(NC(=O)Cc3cn(C)c4ccccc34)ccc2O[C@@H]1CN(C)Cc1ccccc1	45	6	0	-0.46	9
Cc1ccc(OC(=O)c2c(-c3ccccc3)nnc3ccccc23)cc1	x	10	x	x	x
COc1ccccc1-c1nn(CCC(=O)NCCc2ccc(Cl)cc2)c2nc(C)cc(C)c12	x	9	x	x	x
C[C@@H]1CN([C@H](C)CO)C(=O)c2cc(NC(=O)Cc3ccccc3)ccc2O[C@@H]1CN(C)S(=O)(=O)c1ccccc1	5	-2	1	18*	1
Cc1cc(Cl)ccc1NC(=O)CN(c1cccc(Cl)c1)S(C)(=O)=O	9	-16	-1	x	4
COc1cc(NC(=O)c2ccc(CSC3CCCCC3)cc2)cc(OC)c1OC	x	135*	x	x	x
N#CC(C#N)=C(Nc1ccc(Br)cc1)SCc1ccc(F)cc1	112*	9	-10	0.32	73
SMILES	NOMO-1 viab	ROS inducer	PD-1 reversal	YB-1 expr inh	MITF inhib
C=C1C(=O)OC2CC(C)C3(/C=C/C(C)=O)OC3CC12 (configuration not stated)	118*	49	-9	-0.2	-7
C[C@H]1CN([C@@H](C)CO)C(=O)c2cccc(NC(=O)c3nc4ccccc4s3)c2O[C@H]1CN(C)Cc1ccc(C(=O)Nc2ccccc2N)cc1	127*	172*	-2	0.19	24
O=C(O)c1cc(NS(=O)(=O)c2cccc3cccnc23)ccc1O	-7	12	1	x	-7
COc1ccc(S(=O)(=O)Nc2cccc3c2O[C@@H](CN(C)Cc2ccc(C(=O)Nc4ccccc4N)cc2)[C@H](C)CN([C@@H](C)CO)C3=O)cc1	55	19	1	-0.25	6
C=CCn1c(=O)c2c(C)c(C)sc2n2c(Nc3ccc(C(=O)OCC)cc3)nnc12	29	194*	0	-0.15	0
O=C(Nc1ccc(Cl)cc1)N1N=C2c3ccccc3CCC2C1c1cccs1 (configuration not stated)	31	66	-2	-0.035	8
COc1cc2c(c(OC)c1OC)CCc1cc(O)c(O)cc1-2	31	-15	2	-0.022	-2
O=C(Oc1c(CN2CCOCC2)cc(Cl)c2cccnc12)c1ccc(F)cc1	109*	x	x	x	53
C[C@H](CO)N1C[C@H](C)[C@H](CN(C)Cc2ccc(-c3ccccc3)cc2)Oc2c(NC(=O)c3ccncc3)cccc2C1=O	54	63	x	-0.22	6
COc1ccccc1NC(=O)C(Cc1ccccc1)N1C(=O)C2C3c4ccccc4C(c4ccccc43)C2C1=O (configuration not stated)	92*	21	0	x	-2
C[C@@H]1CN([C@H](C)CO)C(=O)c2cccc(NS(=O)(=O)c3cccs3)c2O[C@@H]1CN(C)Cc1ccc(Oc2ccccc2)cc1	41	69	-1	-0.15	-11
CC(=O)N/C(N)=N/c1nc2ccccc2o1	x	-12	x	x	x
C[C@@H]1CN([C@@H](C)CO)C(=O)c2cccc(NC(=O)Nc3ccccc3)c2O[C@H]1CN(C)S(=O)(=O)c1ccc(Cl)cc1	-9	-2	1	0.1	-8
CC(=O)N[C@H]1[C@H](O[C@H]2CC[C@@]3(C)C(CC[C@]4(C)C3CC=C3[C@@H]5CC(C)(C)CC[C@]5(C(=O)O)CC[C@]34C)C2(C)C)O[C@H](CO[C@@H]2OC[C@H](O)[C@H](O)[C@H]2O[C@@H]2OC[C@H](O)[C@H](O)[C@H]2O)[C@@H](O)[C@@H]1O (some centres not stated)	120*	-23	-13	-1.3	19
COC(=O)C(C(CO)Cc1ccc(O)c(OC)c1)C(O)c1ccc(O)c(OC)c1 (configuration not stated)	108*	7	-5	-0.19	14

From PubChem
